Results: PubChem BioAssay (NCI)
This is part of a sample that, as a whole, favours compounds with a hit. Of some 83,000 tested, about 20% had one in any assay.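 Cells were grown in 96-well plates and exposed to the test compound at a single concentration for 48 hours; results are reported as percent growth, with values below 10 considered active.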 Activity calls are given as the source filed them.

Each compound was assayed on HL-60(TB) leukemia (assay: NCI-60 one-dose screen, 48 h (100 = growth as untreated, 0 = no growth, -100 = all killed)). Conditions: 10 µM unless noted.
`Cc1ccc(-c2csc3nc(C)c(CCCl)c(=O)n23)cc1` was tested, and the growth was 107% (inactive).
`CCOC(=O)c1c(C)nc2c(c1N)/C(=C/c1cccs1)C(=O)N2c1ccc(OC)cc1` was tested, and the growth was 90.2% (inactive).
For `[O-]/[N+](=C\c1ccccc1)CC1(O)CCCCC1`, the growth was 98.5% (inactive).
In the case of `C(=N\Nc1ncc(-c2cc3cc4c(cc3o2)OCO4)s1)/c1ccco1`, the growth is reported as 16.2% (inactive).
`CCCOCc1cn[nH]n1` was tested, and the growth was 105% (inactive).
With `O=[N+]([O-])c1c(O)c(CNCCCO)cc(CNCCCO)c1O` the growth was 75.8% (inactive).
For `N=C(N)c1ccc(-c2ccc(-c3ccc(Cl)cc3)s2)s1`, the growth was -58.6% (active).
In the case of `O=C1/C(=C/c2cccc3cnccc23)Cc2cc(F)ccc21`, the growth is reported as 105% (inactive).
For `N#CC1=CC2CN(Cc3ccccc3)C1C1C(=O)N(c3ccccc3)C(=O)C21` (stereo not given), the growth was 76% (inactive).
`C#CC(F)(F)[C@]1(O)CC[C@H]2[C@@H]3CCC4=CC(=O)CCC4=C3[C@@H](c3ccc(C4CC4)cc3)C[C@@]21C` was tested, and the growth was -61.1% (active).
`COCc1nc2ccccc2[nH]1` was tested, and the growth was 96.5% (inactive).
With `O=C1/C(=C/c2ccc(F)cc2)CN(Cc2cn(CCNc3ccnc4cc(Cl)ccc34)nn2)C/C1=C\c1ccc(F)cc1` the growth was -27.6% (active).
In the case of `O=C1O[C@H]([C@H](O)CO)C(O)=C1O`, the growth is reported as 99.5% (inactive).
`C[C@H]1[C@H](C)CC[C@]2(C(=O)O)CC[C@]3(C)C(=CC[C@@H]4[C@@]5(C)C[C@@H](Cc6cn([C@@H]7O[C@H](CO)[C@@H](O)[C@H](O)[C@H]7O)nn6)[C@H](O)C(C)(C)[C@@H]5CC[C@]43C)[C@H]12` was tested, and the growth was 91% (inactive).
For `CCOC(=O)C1=C(C)NC(=O)NC1c1cccs1` (stereo not given), the growth was 60.5% (inactive).
With `Brc1ccc(SSc2ccc(Br)cc2)cc1` the growth was 70.9% (inactive).
`CCOC(=O)c1c(-c2ccccc2)n2c(=O)cc(C)c3c(O)c(O)cc1c32` was tested, and the growth was 11.7% (inactive).
For `CC(=O)O[C@]1(C(C)=O)CCC2C3C[C@H](C)C4=CC(=O)CC[C@]4(C)C3CC[C@@]21C` (stereo not given in full), the growth was 87.4% (inactive).
With `CC1SC(c2cccc(Oc3ccccc3)c2)N(CCc2cccs2)C1=O` (stereo not given) the growth was -21.9% (active).
For `Fc1cc2[nH]ncc2c2c3c(c(-c4cn[nH]c4C(F)(F)F)nc12)C1CCC3C1` (stereo not given), the growth was 1.63% (active).
With `C#CCO[C@H]1CC(CC#C)(CC#C)C(=O)[C@@H]2[C@H]1[C@H]1C[C@@H]3[C@@]4(C)CCC[C@@](C)(C(=O)OC)[C@@H]4CC[C@@]23C=C1C(C)C` the growth was 54.8% (inactive).
With `CS(=O)(=O)c1nccc(-c2c(-c3cccc(OCCN4CCOCC4)c3)nc3sccn23)n1` the growth was 66.4% (inactive).
In the case of `Cc1cc(NCc2cc(Nc3ccnc4cc(Cl)ccc34)ccc2F)nc(Cl)n1`, the growth is reported as 22.9% (inactive).
In the case of `COc1cc(/C=C2/C=C(c3ccc(C(C)(C)C)cc3)N(CCc3ccc(S(N)(=O)=O)cc3)C2=O)cc(OC)c1OC`, the growth is reported as 20.5% (inactive).
`CCCCCCCCCCCCCC1=NCCN1CCO` was tested, and the growth was 2.28% (active).
With `CCn1c(Cc2ccccc2Nc2c(Cl)cccc2Cl)nnc1SCC(=O)NN1C(=O)/C(=C/c2cccc(OC)c2OC)SC1=S` the growth was 97.5% (inactive).
`CCNC(=O)Oc1ccc(/C(=C(/CC)Cc2ccccc2)c2ccc(OCCN3CCCC3)cc2)cc1` was tested, and the growth was 69.2% (inactive).
For `COc1ccc(-c2nc3sccn3c2-c2ccnc(NCCNS(=O)(=O)c3ccc(C(F)(F)F)cc3)n2)cc1`, the growth was 4.59% (active).
For `CC(C)(C)CC(C)(C)n1nnnc1C(NC12CC3CC(CC(C3)C1)C2)c1ccccc1` (stereo not given), the growth was 99.3% (inactive).
`O=C(Oc1c(Cl)c(Cl)c(Cl)c(Cl)c1Cl)C1CCCN1C(=O)OCc1ccccc1` (stereo not given) was tested, and the growth was -12.5% (active).
`COc1ccc(-c2nsc3c2NC(=O)CC3c2ccc3c(c2)OCO3)cc1` (stereo not given) was tested, and the growth was -22.3% (active).
`COC1=CC(c2ccc[nH]2)=N/C1=C\c1[nH]c(C)c(C(=O)CCCCC(=O)NC(C)(C)C)c1C` was tested, and the growth was 3.43% (active).
In the case of `CC(C)=C[C@@H]1c2c(c3ccccc3n(C)c2=O)O[C@H]2c3c(c4ccccc4n(C)c3=O)OC(C)(C)[C@@H]12`, the growth is reported as 20.4% (inactive).
In the case of `c1cc2c(cc1-c1cnc3nonc3n1)OCO2`, the growth is reported as 0.978% (active).
With `Cc1ccc(-c2nc(/C=C3/C(=O)N(C)c4ccc(F)cc43)c3ccccn23)cc1` the growth was 102% (inactive).
For `O=c1cc(-c2ccccc2)oc2c1ccc1ccccc12`, the growth was 106% (inactive).
In the case of `O=C(Nc1ccccc1)Nc1ncnc2c1ncn2-c1ccccc1`, the growth is reported as 100% (inactive).
`CCCCCCCCCCOC(=O)c1nn(C(C)=O)c2cc(C)c(C)cc12` was tested, and the growth was 101% (inactive).
In the case of `CC(C)(C)c1ccc(OC(=O)Nc2ccccc2)cc1`, the growth is reported as 95.9% (inactive).
For `COc1ccccc1C(=O)/C=C/c1ccccc1`, the growth was 77% (inactive).
